Test results: PubChem BioAssay (NCI)
This is part of a sample that, as a whole, favours compounds with a hit. Of some 83,000 tested, about 20% had one in any assay.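 The test compound was applied at a single concentration to cells in 96-well plates for 48 hours, and percent growth was recorded.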 Unmarked numbers belong to inactive results. Activity calls are given as the source filed them. Rule for the calls: active = growth percent below 10; inactive = the rest.

Columns and labels:
Experiment in all cases: NCI-60 one-dose screen, 48 h (100 = growth as untreated, 0 = no growth, -100 = all killed)
Conditions in all cases: 10 µM unless noted
[1] = system: SR leukemia
[2] = system: RPMI-8226 leukemia
[3] = system: OVCAR-8 ovarian
[4] = system: OVCAR-5 ovarian
[5] = system: OVCAR-4 ovarian
[6] = system: SK-OV-3 ovarian
[7] = system: IGROV1 ovarian
[8] = system: OVCAR-3 ovarian
[9] = system: HS 578T breast
[10] = system: T-47D breast
[11] = system: BT-549 breast
[12] = system: MDA-MB-435 melanoma
[13] = system: SW-620 colon
[14] = system: MCF7 breast
[15] = system: HCT-116 colon
[16] = system: HCC-2998 colon
[17] = system: KM12 colon
[18] = system: NCI/ADR-RES ovarian

Row | Structure (SMILES) | growth [1] | growth [2] | growth [3] | growth [4] | growth [5] | growth [6] | growth [7] | growth [8] | growth [9] | growth [10] | growth [11] | growth [12] | growth [13] | growth [14] | growth [15] | growth [16] | growth [17] | growth [18]
1 | CNC(=O)c1cc(Oc2ccc3nc(NC(=O)Nc4ccc(N5CCC(N(C)C)CC5)cc4)sc3c2)ccn1 | 0.621% (active) | 74.2% | 89.3% | 114% | 80.7% | 102% | 89% | 90.1% | 80.9% | 78.1% | 98.7% | 98.8% | 71.6% | 67.7% | 39% | 95.4% | 60.4% | 
2 | O=C(Cc1ccccc1)c1ccc(Cl)cc1 | 96.7% | 160% | 103% | 83.2% | 107% | 107% | 105% | 111% | 120% |  | 106% | 94.3% | 99% |  | 93.2% | 99% | 101% | 96.6%
3 | c1ccc(CSc2ncnc3nc[nH]c23)nc1 | 103% | 124% |  | 96.6% | 105% | 116% | 105% | 104% | 121% | 107% | 122% | 92.3% | 113% | 99.7% | 93.1% | 125% | 106% | 103%
4 | CCCCCCCCCCCCN1CCCC(C)C1 (stereo unspecified) | -13.9% (active) | 64.1% |  | 88.2% | 68% | 88.3% | 82.4% | 93.3% | 99.8% | 74.6% | 78.1% | 95.9% | 87.7% | 68.6% | 60.7% | 86.9% | 60.7% | 88.2%
5 | CCN(CC)CCCC(C)N/C(=C1\C(=O)NC(=O)\C1=C(/NC(C)CCCN(CC)CC)c1cccc(OC)c1)c1cccc(OC)c1 (stereo unspecified) | -25.1% (active) | -35.7% (active) |  | 1.93% (active) | -23.3% (active) | 11.8% | -18.5% (active) | -11.3% (active) | 38.4% | 48.6% | 2.98% (active) | -81.6% (active) | 0.116% (active) | 0.0378% (active) | 2.62% (active) | -89.2% (active) | 1.06% (active) | 2.36% (active)
6 | O=C(O)c1c([N+](=O)[O-])cnc2ccccc12 | 135% | 108% | 96.2% | 99.1% | 107% | 93% | 106% | 118% | 113% | 83.5% |  | 102% | 101% |  | 97.5% | 100% | 111% | 
7 | O=S(=O)(NCCCNc1cc(-c2cn(-c3ccccc3)nc2-c2ccccc2)ccn1)c1ccc(C(F)(F)F)cc1 | 39.3% | 44.1% | 54.6% |  | 58.7% | 68.9% | 59.2% | 72% | 61% | 38.7% | 71.2% | 50% | 71.1% | 39.2% | 43.2% | 64.1% | 40.5% | 
8 | COc1c(Cl)cc(Cl)cc1Cl | 101% | 118% | 112% | 121% |  | 107% | 97.4% | 109% | 87.8% | 104% | 120% | 115% | 91.8% | 111% | 109% | 118% | 109% | 112%
9 | COc1ccc(C(=O)c2sc3nc(-c4ccccc4OC)ccc3c2N)cc1OC | 21.6% | 19.7% | 43.2% | 89.8% | 61.5% | 107% | 57.5% | 68.9% | 55.6% | 26.4% | 20.9% | 31.7% | 73.6% | 62.1% | 39.3% |  | 46.1% | 
10 | CCCCNP1(NCCCC)=NP(NCCCC)(NCCCC)=NP(NCCCC)(NCCCC)=NP(NCCCC)(NCCCC)=N1 | -51.8% (active) | -41.7% (active) | 16.7% | 16.7% | 16.9% | 7.65% (active) | 30.7% | -48.7% (active) | -7.98% (active) |  | 45.4% | 6.7% (active) | 6.12% (active) | -7.14% (active) | 0.711% (active) | -24.9% (active) | -24.7% (active) | 
11 | COc1cc(/C=N/N(C)C)ccc1O | 93% | 92.4% | 96.1% | 106% | 115% | 97.1% | 104% | 109% | 87.3% |  | 105% | 106% | 90.7% | 98.4% | 101% |  | 103% | 
12 | COc1ccc2nc(NC(=O)c3cccnc3Nc3cc(OC)c(OC)c(OC)c3)sc2c1 | -12.6% (active) | -1.38% (active) | -10.3% (active) |  | -65.5% (active) | -40.4% (active) | 68.6% | -62.5% (active) | 44.5% | -7.17% (active) | -90.5% (active) | 7.52% (active) | 27.8% | 8.16% (active) | -2.4% (active) | 77.8% | 11.9% | 4.41% (active)
13 | Cn1c(=O)c2[nH]c(C(O)C(O)C(O)C(O)CO)nc2n(C)c1=O (stereo unspecified) | 105% | 110% | 108% | 101% | 116% | 99.8% | 106% | 109% | 107% | 90.8% | 108% | 108% | 102% |  | 106% | 103% | 101% | 
14 | Nc1ccc(N2CCOCC2)cc1 | 110% | 112% | 105% | 91.7% | 92.8% | 104% | 105% | 99.7% | 125% | 88.1% | 82.1% |  | 111% | 88.8% | 98% | 96.9% | 115% | 
15 | CCCCNC(=O)NS(=O)(=O)c1ccc(N2N=C(c3cc(C)ccc3C)CC2c2cc(OC)c(OC)c(OC)c2)cc1 (stereo unspecified) | 12.7% | 28.3% | 53.2% | 95.9% | 77.7% | 68% | 41.4% | 53.3% |  | 38.4% | 20.6% | -46.2% (active) | 66.6% | 24.4% | 32.3% | -1.57% (active) | 46.1% | 30.3%
16 | CCCCN(CCCC)CCC(C)(O)c1cc2ccccc2c2ccccc12 (stereo unspecified) | 39.7% | 67.3% | 92.6% | 98.6% | 109% | 99.9% | 6.06% (active) | 69% |  | 109% | 121% | 83.9% | 69.5% |  | 65.6% | 80.3% | 83.8% | 67.6%
